ELG1 genotoxic: qHTS screen for small molecules that induce genotoxicity in human embryonic kidney (HEK293T) cells expressing luciferase-tagged ELG1; 1.3% of 330,000 active; HEK293T ELG1-luciferase reporter, luminescence, 16 h; Potency, µM (top dose mostly 46 µM), usual class: activators; AID 504466, 2011; note: nearly all actives have a fitted effect of over 60% in size
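Reporter readout depends on ELG1 protein level, which increases with genetic stress. After 16 hr compound exposure at 37 °C, luciferase activity was quantified using ONE-Glo.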
FLuc counter: qHTS profiling assay for firefly luciferase inhibitor/activator using purifed enzyme and Km concentrations of substrates (counterscreen for miR-21 project). 6.9% of 360,000 active. Potency, µM (doses to about 57.5 µM), most hits filed as inhibitors. Luciferin 4-monooxygenase (Photinus pyralis), P08659. purified FLuc, Km substrates, luminescence inhibition; note: nearly all actives have a fitted effect of over 55% in size
Target sequence (P08659 whole entry, looked up): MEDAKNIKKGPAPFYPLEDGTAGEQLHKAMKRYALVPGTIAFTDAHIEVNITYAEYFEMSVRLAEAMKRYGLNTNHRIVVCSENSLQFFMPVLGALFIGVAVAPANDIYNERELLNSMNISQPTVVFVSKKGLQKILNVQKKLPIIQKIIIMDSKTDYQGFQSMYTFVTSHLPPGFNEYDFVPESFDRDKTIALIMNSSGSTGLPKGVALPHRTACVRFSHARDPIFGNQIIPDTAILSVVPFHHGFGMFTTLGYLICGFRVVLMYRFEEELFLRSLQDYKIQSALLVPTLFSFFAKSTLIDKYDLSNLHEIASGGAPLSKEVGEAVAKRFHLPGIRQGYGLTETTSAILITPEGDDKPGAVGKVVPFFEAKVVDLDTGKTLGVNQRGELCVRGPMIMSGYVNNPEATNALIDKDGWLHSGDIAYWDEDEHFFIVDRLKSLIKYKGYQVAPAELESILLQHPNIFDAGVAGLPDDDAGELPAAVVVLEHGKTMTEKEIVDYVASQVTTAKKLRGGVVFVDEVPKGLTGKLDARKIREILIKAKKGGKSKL
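Biochemical qHTS of compounds, final roughly 60 µM downward over six points, against 10 nM purified firefly luciferase using Km concentrations of substrates (10 uM D-luciferin, 10 uM ATP) in Tris acetate pH 7.5 buffer; luminescence output.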
p53 reactivator: qHTS assay for re-activators of p53 using a Luc reporter. 0.063% of 320,000 active. H1299 p53-A138V BP100-luciferase reporter, luminescence, 24 h. Potency, µM (highest dose often 92.2 µM), most hits filed as activators; note: nearly all actives have a fitted effect of over 45% in size
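p53-null H1299 cells stably carrying temperature-sensitive p53-A138V and a BP100-luciferase reporter were pinned with compounds (4-point, 1:5 series) and held 24 hrs at 37 deg C. Luminescence was read 10 min after detection reagent.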
Rab9 promoter act: qHTS Assay for Rab9 Promoter Activators | Potency, µM (highest dose often 9.22 µM), most hits filed as activators | 2.8% of 320,000 active | Huh7 Rab9 promoter-luciferase reporter, luminescence, 24 h; note: nearly all actives have a fitted effect of over 60% in size
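Luciferase signal after 10 min detection reagent at ambient indicates Rab9 promoter upregulation; stably transfected Huh7 cells were treated 24 h with compound in DMSO at 37 °C, 5% CO2.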
SMN2 splice up: qHTS Assay for Enhancers of SMN2 Splice Variant Expression. HEK293 SMN2-luciferase splicing reporter, luminescence, 30-36 h. Potency, µM (top dose mostly 46.1 µM), usual class: activators. 2.8% of 210,000 active; note: nearly all actives have a fitted effect of over 55% in size
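HEK293 cells carry an SMN2 […]–luciferase reporter in which exon 7 inclusion puts luciferase in frame. Cells were plated 10-12 h before compound addition, then incubated 30-36 h at 37C. ONE-Glo luminescence was read; sodium butyrate at 4.5 mM final served as control.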
NPC1 prom act: qHTS Assay for NPC1 Promoter Activators. Potency, µM (series often up to 9.22 µM), most hits filed as activators. 2.4% of 320,000 active. Huh7 NPC1 promoter luciferase reporter, 24 h; note: nearly all actives have a fitted effect of over 60% in size
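Readout is luciferase luminescence, reflecting NPC1 promoter activation in stably transfected Huh7 cells after 24 h compound exposure at 37 °C in reduced-serum medium with 10% FBS.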
Each line names hits and unclear results; the compound was inactive in the other large screens. Compounds with a hit are over-represented: about 7.3% of the library has one in this group of screens. Calls come from the whole dose curve; as a rule, active = well fitted curve in the direction sought with a large enough effect; inconclusive = small, poorly fitted or top-dose-only effect, or another doubt; inactive = no such curve, though single readings can be large; an effect the other way counts as inactive or inconclusive.

CCOC(=O)c1cc(-c2ccc(C)cc2)n(CC(=O)NC2CCCCCC2)c1C	none (no result: ELG1 genotoxic, p53 reactivator, Rab9 promoter act, NPC1 prom act)
O=C(O)c1ccccc1NC(=S)NC(=O)c1sc2ccccc2c1Cl	FLuc counter 24µM
CCOc1cc(/C=C/c2cc(C(=O)O)c3ccccc3n2)ccc1O	FLuc counter 4.26µM
Cc1cc(=O)oc2cc(NC(=O)c3ccccc3OC(F)F)ccc12	ELG1 genotoxic inconclusive, FLuc counter inconclusive, Rab9 promoter act 3.16µM, NPC1 prom act 3.98µM (no result: SMN2 splice up)
O=C(Nc1ncc([N+](=O)[O-])s1)c1cccs1	ELG1 genotoxic inconclusive, FLuc counter 8.5µM, Rab9 promoter act 1µM, NPC1 prom act 0.89µM (no result: SMN2 splice up)
S=c1nc(-c2ccccc2)c(-c2ccccc2)n[nH]1	none (no result: SMN2 splice up)
Cc1ccnc(NC(=O)c2cccc(NC(=O)COc3ccccc3)c2)c1	FLuc counter 17µM
COc1ccccc1N1CCN(C(=O)NC23CC4CC(CC(C4)C2)C3)CC1	none
Cc1cc(C(=O)N/N=C/c2cccc3ccccc23)c(C)o1	ELG1 genotoxic inconclusive, FLuc counter 19µM (no result: SMN2 splice up)
O=C(Nc1nc2ccc(S(=O)(=O)N3CCCC3)cc2s1)c1ccco1	FLuc counter inconclusive
CCOc1ccccc1/C=C(\C#N)C(N)=O	none (no result: ELG1 genotoxic, FLuc counter, p53 reactivator, Rab9 promoter act, NPC1 prom act)
C[C@H]1C[C@@H]2[C@@H]([C@@H](O)C[C@@]3(C)[C@H]2CC[C@]3(O)C(=O)CO)[C@@]2(C)C=CC(=O)C=C12	none (no result: ELG1 genotoxic, FLuc counter, p53 reactivator, Rab9 promoter act, NPC1 prom act)
N#C/C(=C(/O)C(Cl)c1ccccc1)c1nc2ccccc2s1 (stereo unspecified)	ELG1 genotoxic inconclusive, FLuc counter inconclusive, Rab9 promoter act inconclusive
Cc1ncoc1C(=O)Nc1ncc([N+](=O)[O-])s1	ELG1 genotoxic inconclusive, FLuc counter 6.7µM, p53 reactivator inconclusive, Rab9 promoter act 0.32µM, SMN2 splice up 4.5µM, NPC1 prom act 0.71µM
COc1ccc(NC(=O)c2cc(-c3ccccc3F)no2)cc1	none (no result: ELG1 genotoxic, p53 reactivator, Rab9 promoter act, SMN2 splice up, NPC1 prom act)
Cc1ccc(S(=O)(=O)NCc2ccc(C(=O)NCCN(Cc3ccccc3)C(C)C)cc2)cc1	none
Cc1ccc(Cl)cc1NC(=O)Nc1nnc(N2CCCC(C)C2)s1 (stereo unspecified)	none (no result: ELG1 genotoxic, p53 reactivator, Rab9 promoter act, SMN2 splice up, NPC1 prom act)
COc1cccc(Nc2nnc(SCN3C(=O)c4ccccc4C3=O)s2)c1	none
CC1=C(c2ccc(C)c(C)c2)S(=O)(=O)N=C1N1CCC(C(=O)NCCc2ccco2)CC1	none (no result: ELG1 genotoxic, p53 reactivator, Rab9 promoter act, SMN2 splice up, NPC1 prom act)
Cc1ccc(C(=O)Nc2cccc(C(=O)NC3CCCC3)c2)cc1	FLuc counter 12µM, Rab9 promoter act inconclusive, NPC1 prom act inconclusive (no result: SMN2 splice up)
COc1ccc(-c2nc3sc(CCNC(=O)c4ccccc4C)c(C)n3n2)cc1	FLuc counter 16.9µM (no result: ELG1 genotoxic, p53 reactivator, Rab9 promoter act, SMN2 splice up, NPC1 prom act)
CCOc1cc(/C=N/N=C/c2ccc(O)c(OCC)c2)ccc1O	none (no result: SMN2 splice up)
c1ccc2c(c1)oc1c(NCCCN3CCOCC3)ncnc12	none
Nc1c(C(=O)O)ccc2c1C(=O)c1ccccc1C2=O	FLuc counter 19µM
Cc1ccc(O)c(C(=O)c2cnn(-c3ccccc3)c2)c1	ELG1 genotoxic inconclusive, FLuc counter inconclusive, p53 reactivator inconclusive (no result: SMN2 splice up)
O=C(O)[C@@H](O)[C@@H](O)[C@@H](O[C@H]1O[C@@H](CO)[C@@H](O)[C@@H](O)[C@@H]1O)[C@@H](O)CO	none (no result: ELG1 genotoxic, FLuc counter, p53 reactivator, Rab9 promoter act, NPC1 prom act)
c1ccc(-n2ncc3c(NCCCN4CCOCC4)ncnc32)cc1	ELG1 genotoxic inconclusive, FLuc counter 24µM, Rab9 promoter act 4µM, SMN2 splice up inconclusive, NPC1 prom act 3.2µM
COc1ccc(/C=N/NC(=O)c2ccccc2O)cc1COc1ccccn1	none (no result: SMN2 splice up)
O=C(Nc1nc2ccccc2s1)c1ccc(OCC2CCCO2)cc1 (stereo unspecified)	ELG1 genotoxic inconclusive, FLuc counter 0.757µM, p53 reactivator 28.2µM, Rab9 promoter act 0.398µM, NPC1 prom act 3.16µM (no result: SMN2 splice up)
COc1ccc(C(=O)Nc2cccc(-c3cnc4ccccc4n3)c2)cc1	none
CC(=O)Nc1ccc(N/C=C/C(=O)C(C)(C)C)cc1	ELG1 genotoxic inconclusive, FLuc counter inconclusive, SMN2 splice up inconclusive
COc1cc(/C=N\Nc2nc3ccccc3[nH]2)cc(OC)c1OC	FLuc counter 10.7µM
CCOC(=O)c1sc(NC(=O)c2ccc(C)o2)nc1C	ELG1 genotoxic 5.8µM, FLuc counter 6µM, SMN2 splice up 13µM
COc1ccc2nc(SCC(=O)Nc3ccc4c(c3)OCCO4)[nH]c2c1	ELG1 genotoxic inconclusive, FLuc counter 13µM
CCn1c(COc2ccc(OC)cc2)nc2ccccc21	FLuc counter 13µM, Rab9 promoter act inconclusive, NPC1 prom act inconclusive
COc1cccc(NC(=O)c2ccccc2-c2ccccc2C(=O)O)c1	none (no result: SMN2 splice up)
COC(=O)c1c(NC(C)=O)sc(C(=O)Nc2ccccc2F)c1C	ELG1 genotoxic inconclusive, Rab9 promoter act inconclusive, SMN2 splice up 7.1µM, NPC1 prom act inconclusive
S=C(Nc1ccc(Cl)cc1)NN1CCOCC1	none
COc1ccc(/C=N/NC(=O)CSc2ccccc2)cc1OC	FLuc counter 12µM
Cc1nn(-c2nc3ccccc3[nH]2)c(N)c1-c1ccccc1	ELG1 genotoxic inconclusive, FLuc counter 1.9µM, p53 reactivator inconclusive, Rab9 promoter act 0.63µM, SMN2 splice up 2µM, NPC1 prom act 1.6µM
Cc1occc1C(=O)Nc1sccc1C(N)=O	FLuc counter inconclusive (no result: SMN2 splice up)
OCc1ccccc1OCCOc1ccc(Cl)c2cccnc12	ELG1 genotoxic inconclusive, FLuc counter 19µM
CCOC(=O)c1sc(-c2ccccn2)nc1C	FLuc counter 26.9µM
Fc1ccc(N/N=C/c2ccc(N3CCOCC3)cc2)c(F)c1	ELG1 genotoxic inconclusive, FLuc counter 12µM, Rab9 promoter act 2µM, SMN2 splice up 11µM, NPC1 prom act 2.5µM
CN1CCN(C(=O)/C=C/c2ccc(Cl)cc2)CC1	none (no result: SMN2 splice up)
O=C(N/N=C/c1c[nH]c2ccccc12)c1cc(-c2ccccc2)n[nH]1	FLuc counter 12µM
Cc1noc2nc(C(=O)O)nc(N3CCCCC3)c12	none (no result: ELG1 genotoxic, p53 reactivator, Rab9 promoter act, NPC1 prom act)
COc1cc(/C=C/c2cc(C(=O)O)c3ccccc3n2)cc(OC)c1O	FLuc counter 9.53µM
COC(=O)c1[nH]c2cc(C)ccc2c1NC(=O)CN1CCCc2ccccc21	FLuc counter 24µM, Rab9 promoter act inconclusive, NPC1 prom act inconclusive
CCC(=O)n1nc(-c2ccc(Cl)cc2)nc1NCc1ccccc1	ELG1 genotoxic 20.6µM, Rab9 promoter act inconclusive
